Results filed as inconclusive are left out. Values without a mark were called inactive. The call rests on the fitted dose curve; in most records, active means well fitted cell-killing curve with a large enough effect in the repeat runs; inconclusive means weak or mixed curves, or effect the other way; inactive means flat fitted curve, though single readings scatter.
assay: qHTS assay to identify small molecule antagonists of the retinoid acid receptor (RAR) signaling pathway - cell viability counter screen (AID 1159551); settings: C3RL4 cells viability, ATP luminescence (CellTiter-Glo), 6 h; series mostly up to 92.4 µM; activity change, negative = cytotoxicity: at the top concentration; further: nearly all actives have a fitted effect of over 35% in size
Description: U.S. Tox21 Program National Center for Advancing Translational Sciences [NCATS] NIH Chemical Genomics Center [NCGC] U.S. Environmental Protection Agency [EPA] National Institutes of Environmental Health Sciences [NIEHS] National Toxicology Program [NTP] U.S. Food and Drug Administration [FDA] Tox21 Assay Overview: All-trans Retinoic acid (atRA) is the potent natural metabolite of retinol and plays an important role in normal embryonic development and maintenance of cellular phenotype in adult animals. atRA is the activating ligand for the retinoic acid receptors (RARs) which form heterodimers with retinoid X receptors (RXRs) on the retinoic acid response element (RARE). Through activation of the RAR/RXRs nuclear receptors, atRA regulates the transcription of a large number of protein-coding genes and regulatory RNAs. Intracellular levels of atRA are controlled by the retinol signaling pathway (RSP) that regulates the biosynthesis and catabolism of atRA to maintain physiological levels. Chemicals that interfere with the RSP can cause abnormal intracellular levels of atRA and therefore are potential developmental toxicants. To assess compounds for the potential adverse effect on embryonic development through interfering with retinol signaling, a cell-based RARE luciferase reporter gene assay was used. C3RL4 cell line (OARSA/CFSAN/FDA, Laurel, MD) was used to screen Tox21 10K compound library for identifying inhibitors of the RSP. Also cytotoxicity was assessed by determining the viability of cells based on the quantitation of ATP.
Tox21 Assay Protocol Summary: C3RL4 cells were seeded at 1,000/well in 4 uL of assay medium into white solid 1,536-well tissue culture plates (Greiner Bio-One North America Inc. Monroe, NC) using a Multidrop Combi (Thermo Scientific, Waltham, MA) dispenser. After incubation at 37 C and 5% CO2 for an overnight, 23 nL of compounds dissolved in DMSO, positive control or DMSO only were transferred by a Pintool station (Kalypsys, San Diego, CA). One ul of 1 uM (final concentration) of Retinol was added right after the compound addition by using a Flying Reagent Dispenser (FRD) (Aurora Discovery, San Diego, CA). After 6 hr incubation at 37 C and 5% CO2, 5 uL of CellTiter-Glo reagent (Promega Corporation, Madison, WI) was added to each assay plate using an FRD. Luminescence was quantified on a ViewLux plate reader (PerkinElmer, Waltham, MA) after 30 min incubation at room temperature.
On the % scale 0 is the no-effect control and ±100 the full control effect.

Row | SMILES | activity change, negative = cytotoxicity
1 | NCCOCCN | 2.5%
2 | CC1=C(O)C(=O)C(C)O1 (stereo not given) | -0.231%
3 | COC(=O)c1cc(Cl)cc(Cl)c1 | 1.17%
4 | CCCCCCCCCCCCCCC(=O)NC(CO)CCCCCCCCCCCCCC (stereo not given) | 3.88%
5 | O=C(Cn1ccnc1[N+](=O)[O-])NCc1ccccc1 | 0.545% [at 42.5 µM]
6 | O=C(CN1CCNCC1)NC1CCCCC1 | -1.07% [at 42.5 µM]
7 | C=CCCCCCCCCC(=O)OCCCC | -0.126%
8 | c1ccc2cnccc2c1 | -0.99%
9 | Cc1ccnc(N)c1 | -1.6%
10 | CNCCS(=O)(=O)O | 0.68%
11 | C=C(C)[C@@H]1CC=C(C)CC1 | 0.599%
12 | CCCCCCCCCOC(=O)c1ccccc1C(=O)OCCCCCCCCC | -0.433%
13 | Cc1ccc(C)c([N+](=O)[O-])c1 | 1.86%
14 | CC/C(C)=N\O[Si](C)(O/N=C(\C)CC)O/N=C(\C)CC | 2.79%
15 | Cn1nnc2c(C(N)=O)ncn2c1=O | 7.81% [at 42.5 µM]
16 | O=C(O)CSCC(=O)NC1CCSC1=O (stereo not given) | 1.76% [at 42.5 µM]
17 | C=CCN1C[C@H](C(=O)N(CCCN(C)C)C(=O)NCC)C[C@@H]2c3cccc4[nH]cc(c34)C[C@H]21 | 0.44% [at 42.5 µM]
18 | CC(C)Cn1cnc2c1c(=O)n(C)c(=O)n2C | -1.81% [at 42.5 µM]
19 | Cc1ccc(C(=O)O)cc1[N+](=O)[O-] | 0.402%
20 | O=[N+]([O-])c1c(Cl)cc(Cl)cc1Cl | -2.22%

Row | SMILES | activity change, negative = cytotoxicity
21 | CC/C=C\CCOC(=O)c1ccccc1O | -0.0622%
22 | O=NN(CCCl)C(=O)NC1CCCCC1 | -0.135% [at 42.5 µM]
23 | CN(C)CCN(C)CCO | 4.57%
24 | CCCC(=O)OCCC(C)CCC=C(C)C (stereo not given) | -0.871%
25 | CCn1cc(C(=O)O)c(=O)c2cnc(N3CCCC3)nc21 | 0.0795% [at 8.39 µM]
26 | CC1c2ccccc2CN1NC(=O)c1ccc(Cl)c(S(N)(=O)=O)c1 (stereo not given) | -1.34% [at 42.5 µM]
27 | CC(=O)O[C@H]1C[C@@H]2CC[C@@]1(C)C2(C)C | 3.52%
28 | O=C(Cl)c1ccccc1[N+](=O)[O-] | 0.993%
29 | Cc1c(N)cccc1Cl | -0.644%
30 | CC1CC(=O)CC(C)(C)C1 (stereo not given) | -0.443%
31 | CC(C)=CCC[C@@](C)(O)[C@H]1CC=C(C)CC1 | -1.49% [at 42.5 µM]
32 | CC(=O)OC1CCCCC1C(C)(C)C (stereo not given) | 1.68%
33 | CN(C)CC/C=C1/c2ccccc2COc2ccc(CC(=O)O)cc21 | 2.69% [at 42.5 µM]
34 | O=Cc1ccccc1Cl | 4.19%
35 | O=C(CCCl)NCCc1ccccc1 | 1.07% [at 42.5 µM]
36 | CC(=O)CC(=O)Nc1ccc(C)cc1C | 2.96%
37 | Cc1cc(-c2ccccc2)nnc1NCCN1CCOCC1 | 0.938% [at 42.5 µM]
38 | CC1OCCC1=O (stereo not given) | -0.392%
39 | CCCC(CC)c1ccccc1 (stereo not given) | 4.02%
40 | OC[C@@H](O)C(O)[C@@H](O)CO (stereo not given in full) | -3.42%
